# Experimental data from PubChem BioAssay AID2163 (National Center for Advancing Translational Sciences (NCATS), 2009).
# This is one part of the list. Activity calls are given as the source filed them.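 How the source made its calls: active means compounds that slowed 12-hLO product formation enough to yield a measured IC50 potency; inactive means the rest.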
# Target: Polyunsaturated fatty acid lipoxygenase ALOX12 (Homo sapiens) (UniProt P18054)
# Experiment: Cuvette-Based Assay for Inhibitors of 12-hLO (12-human lipoxygenase): 8HQ Series - Round 1
# Conditions: purified 12-hLO, cuvette UV 234 nm product formation
# Method: Assay Provider: Holman, T.R., University of California, Santa Cruz Screening Center PI: Austin, Christopher P. Screening Center: NIH Chemical Genomics Center The enzyme activity of 12-hLO was determined by a direct measurement of product formation by monitoring the absorbance at 234 nm in a 2 mL cuvette. IC50 values of inhibitors were obtained by measuring the enzymatic rate at a variety of concentrations (Carroll et al, Segraves et al).
# For control experiments, 2 mL of substrate buffer (10 uM arachidonic acid / 25 mM HEPES / 0.01% (v/v) Triton X-100, pH 8.0) was aliquoted in a cuvette with a magnetic stir bar. After equilibrium was ensured, an aliquot of inhibitor solvent was added (DMSO), and equilibrium was once again assured. The reaction was started by adding enzyme to the cuvette and the reaction was followed until completed. The inhibition experiments were performed as above, except the actual inhibitory compound was added instead of vehicle. To achieve an IC50, typically 5 concentrations of the inhibitor were studied. If the inhibitor concentration was constant, then five different reaction volumes were used. […] 3; No change in absorbance ensured. […] 5; No change in absorbance ensured. […]
# Chain of Polyunsaturated fatty acid lipoxygenase ALOX12 (Homo sapiens) (P18054 whole entry, looked up): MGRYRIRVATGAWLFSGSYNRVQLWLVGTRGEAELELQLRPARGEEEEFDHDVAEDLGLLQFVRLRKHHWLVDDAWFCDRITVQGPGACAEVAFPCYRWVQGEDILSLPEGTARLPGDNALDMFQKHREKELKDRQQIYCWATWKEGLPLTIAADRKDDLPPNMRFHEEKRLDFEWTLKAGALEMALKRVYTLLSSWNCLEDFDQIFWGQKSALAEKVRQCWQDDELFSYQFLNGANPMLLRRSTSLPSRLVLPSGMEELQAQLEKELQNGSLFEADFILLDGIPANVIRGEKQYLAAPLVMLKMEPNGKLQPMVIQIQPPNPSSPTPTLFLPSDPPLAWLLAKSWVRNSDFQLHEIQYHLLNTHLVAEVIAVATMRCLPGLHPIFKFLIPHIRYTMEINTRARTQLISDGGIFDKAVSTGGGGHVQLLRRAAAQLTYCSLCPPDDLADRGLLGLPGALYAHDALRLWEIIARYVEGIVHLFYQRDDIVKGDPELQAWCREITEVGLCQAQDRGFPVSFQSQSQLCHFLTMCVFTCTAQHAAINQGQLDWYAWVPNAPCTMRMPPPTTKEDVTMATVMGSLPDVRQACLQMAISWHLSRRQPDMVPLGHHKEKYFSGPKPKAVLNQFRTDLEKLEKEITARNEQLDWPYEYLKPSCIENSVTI
row,Compound,Potency
1,CC(=O)NC(c1cccs1)c1cc(Cl)c2cccnc2c1O (stereo unspecified),1000 nM (active)
